Measurements reported in PubChem BioAssay (NCI).
The panel holds about 83,000 compounds, 20% with a hit somewhere; the sample as a whole holds those more often.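 Cells were grown in 96-well plates and exposed to the test compound at a single concentration for 48 hours; results are reported as percent growth, with values below 10 considered active.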 Unmarked numbers belong to inactive results. Calls of active or inactive are those of the source.

How the values were obtained:
Test in all cases: NCI-60 one-dose screen, 48 h (100 = growth as untreated, 0 = no growth, -100 = all killed)
Conditions in all cases: 10 µM unless noted
DU-145 prostate = tested on: DU-145 prostate
K-562 leukemia = tested on: K-562 leukemia
MALME-3M melanoma = tested on: MALME-3M melanoma
MDA-MB-231 breast = tested on: MDA-MB-231 breast
RXF 393 renal = tested on: RXF 393 renal
SF-268 CNS = tested on: SF-268 CNS
SF-295 CNS = tested on: SF-295 CNS
SF-539 CNS = tested on: SF-539 CNS
UACC-257 melanoma = tested on: UACC-257 melanoma
M14 melanoma = tested on: M14 melanoma

SMILES | growth (DU-145 prostate) | growth (K-562 leukemia) | growth (MALME-3M melanoma) | growth (MDA-MB-231 breast) | growth (RXF 393 renal) | growth (SF-268 CNS) | growth (SF-295 CNS) | growth (SF-539 CNS) | growth (UACC-257 melanoma) | growth (M14 melanoma)
COc1cccc(Cn2c(-c3nonc3NC(C)=O)nc3ccccc32)c1 | 13.8% | 13.9% | 42.3% | 46.1% | -17% (active) | 59.5% | 15% | 36.7% | 52.7% | 14.1%
NC(=O)Nc1ccc2ncnc(Nc3cccc(O)c3)c2c1 | 90.4% | 103% | 121% | 104% | 111% | 85.4% | 98.1% | 109% | 99.8% | 102%
Cc1ccc(-c2nc3ccccc3c(=O)n2/N=C/c2cccc3ccccc23)cc1 | 96.9% | 65.5% | 68.6% | 66.8% | 91.8% | 74.1% | 66.8% | 96.5% | 86.4% | 67.5%
N#Cc1c(N)n(C2OC(CO)C(O)C2O)c2ncnc(N)c12 (stereo not given) | -9.06% (active) | -28.6% (active) | -25.7% (active) | 14.3% | -77.1% (active) | -18.8% (active) | 4.21% (active) | -53.1% (active) | -37.8% (active) | -52% (active)
Nc1cc2nc3ccccc3oc-2cc1=O | -97.1% (active) | 10.6% | -45.8% (active) | 59.8% | 81.1% | 38.5% | -11.1% (active) | -20% (active) | 31.7% | -83.6% (active)
NNC(=O)Cc1ccccc1 | 104% | 56.6% | 99.7% | 83.7% | 126% | 86.4% | 79.7% | 92.5% | 122% | 74.5%
O=C1/C(=C\c2cccn2Cc2ccc(Cl)cc2)c2ccccc2N1c1c(Cl)cccc1Cl | 105% | 75.6% | 79.5% | 68.1% | 78.3% | 88.1% | 87.7% | 88.8% | 93.1% | 101%
COc1cc(/C=C/c2ccc3c(Br)cc(Br)c(O)c3n2)ccc1O | 42.2% | -44.5% (active) | 53.7% | 53% | 1.71% (active) | 22.8% | 27.4% | 21.5% | 25.1% | 27.1%
CN(C)CCOc1nc2c3cccnc3cc(-c3cccc(Cl)c3)c2c2ncccc12 | 14.3% | -21% (active) | -90.4% (active) | -11.5% (active) | -87.4% (active) | 27.4% | 27.9% | 36.3% | -57.5% (active) | -82.1% (active)
COc1ccc(/C=C(/C(=O)N2CCN(c3ccccc3)CC2)c2cc(OC)c(OC)c(OC)c2)cc1O | 4.21% (active) | 6.23% (active) | 60% | 19.5% | 20.4% | 36.9% | 7.72% (active) | -10.8% (active) | 58.1% | 3.13% (active)
COc1ccc(C2=NN(C=O)C(c3ccc(OS(=O)(=O)c4ccc(C)cc4)c(OC)c3)C2)cc1 (stereo not given) | 72.8% | 16% | 45.9% | 56.4% | 82.7% | 68.7% | 41.6% | 66.9% | 42.9% | 58.8%
Cc1nc2c(-c3cnc(N)nc3)nc(N3CCOCC3)nc2n1C(C)C | 13.4% | 12.6% | -19.2% (active) | 23.9% | -29.6% (active) | 9.06% (active) | -36.1% (active) | -42.2% (active) | -23% (active) | 4.2% (active)
O=C1CC2(O)CSc3nc(=O)cc(n32)N1 (stereo not given) | 115% | 111% | 99.8% | 100% | 110% | 112% | 88.8% | 104% | 99.2% | 101%
